Source: PubChem BioAssay (EPA / NIEHS)
Activity calls are given as the source filed them. How the source made its calls: active means hit-call score of the fitted dose curve at least 0.9, where 1 is the maximum; inactive means score below 0.9.

Assays:
[1] = ATG_CRE_CIS: Attagene CIS-FACTORIAL HepG2 Assay for human cAMP Responsive Element (CRE) binding protein 3 (AID 2282926); settings: HepG2 CRE cis-reporter, Attagene multiplexed mRNA; actives raise or lower the signal
Outline: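 Capillary electrophoresis of 6-FAM-labelled, HpaI-digested PCR products quantified reporter transcripts. These came from HepG2 transiently transfected with cis-element reporters and exposed to test chemicals for 24 hours, with DMSO defining baseline activity.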

[2] = biological target: CCAAT/enhancer-binding protein beta (Homo sapiens) (UniProt P17676); experiment: ATG_C_EBP_CIS: Attagene CIS-FACTORIAL HepG2 Assay for human CCAAT/Enhancer Binding Protein (C/EBP) beta (AID 2282927); settings: HepG2 Attagene cis-factorial transcription factor reporter; actives raise or lower the signal
Chain of CCAAT/enhancer-binding protein beta (Homo sapiens) (P17676 whole entry, looked up): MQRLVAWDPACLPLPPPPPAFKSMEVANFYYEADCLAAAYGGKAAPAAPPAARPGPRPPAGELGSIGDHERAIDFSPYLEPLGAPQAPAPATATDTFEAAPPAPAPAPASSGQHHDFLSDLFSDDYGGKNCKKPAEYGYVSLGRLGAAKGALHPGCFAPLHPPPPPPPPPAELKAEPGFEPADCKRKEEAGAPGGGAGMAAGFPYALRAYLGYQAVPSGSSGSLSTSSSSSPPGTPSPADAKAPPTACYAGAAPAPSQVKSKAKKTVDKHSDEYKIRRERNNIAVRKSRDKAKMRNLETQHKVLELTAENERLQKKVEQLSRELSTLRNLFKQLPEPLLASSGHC
Outline: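 HepG2 transiently transfected with multiplexed reporter units under cis-regulatory promoters reporting endogenous C/EBPb activity. After 24 h exposure, reporter mRNA assayed by RT-PCR, fluorescent labelling, HpaI digestion and capillary electrophoresis; bidirectional fitting versus DMSO.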

[3] = ATG_CMV_CIS: Attagene CIS-FACTORIAL HepG2 Assay for human CMV (Internal Marker) (AID 2282928); settings: HepG2 CMV promoter reporter, transcription factor profiling; actives raise or lower the signal;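 further: endpoint acts as a background internal control marker rather than a target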
Outline: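 Readout: fluorescent reporter cDNA fragments separated by capillary electrophoresis after RT-PCR and HpaI cut. Cells: HepG2 carrying transfected cis-promoter reporter constructs, dosed 24 h. Endpoint serves as background internal-marker control, fit bidirectionally versus DMSO.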

[4] = ATG_DR4_LXR_CIS: Attagene CIS-FACTORIAL HepG2 Assay for human Liver X Receptor (LXR), DR4 submotif (AID 2282929); settings: HepG2 Attagene DR4 cis-reporter, mRNA transcription; actives raise or lower the signal
Outline: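 HepG2 cells transiently transfected with cis-promoter-driven multiplexed reporter units (DR4 element) were dosed for 24 h. Reporter mRNA was quantified by RT-PCR, fluorescent primer extension, HpaI digestion and capillary electrophoresis; bidirectional fitting versus DMSO baseline.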

[5] = ATG_AP_1_CIS: Attagene CIS-FACTORIAL HepG2 Assay for human Activator Protein 1 (AP-1) (AID 2282931); settings: HepG2 Attagene cis-factorial AP-1 reporter mRNA; actives raise or lower the signal
Outline: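 HepG2 cells transiently transfected with cis-element-driven multiplex reporter units; 24 h compound exposure. Reporter mRNA quantified by RT-PCR, FAM-labelled fragments resolved by capillary electrophoresis; bidirectional fit versus DMSO baseline.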

[6] = ATG_AP_2_CIS: Attagene CIS-FACTORIAL HepG2 Assay for human Activator Protein 2 (AP-2) (AID 2282932); settings: HepG2 AP-2 cis-reporter, Attagene transcription factor profiling; actives raise or lower the signal
Outline: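 Liver-derived HepG2 line, cis-reporter system measuring endogenous factors; 24 h dosing; reporter mRNA detected by fluorescent RT-PCR and capillary electrophoresis.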

[7] = ATG_BRE_CIS: Attagene CIS-FACTORIAL HepG2 Assay for human Bone Morphogenetic Protein (BMP) Response Element (BRE) (AID 2282933); settings: HepG2 BMP response element reporter, Attagene transcription factor profiling; actives raise or lower the signal
Outline: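 Endogenous transcription factor activity read in transiently transfected HepG2 cells after 24 h chemical exposure. Bidirectional curve fitting against DMSO; readout is reporter transcript level by RT-PCR with capillary electrophoresis of labelled products.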

[8] = biological target: Aryl hydrocarbon receptor (Homo sapiens) (UniProt P35869); experiment: ATG_Ahr_CIS: Attagene CIS-FACTORIAL HepG2 Assay for human Aryl Hydrocarbon Receptor (Ahr) (AID 2282930); settings: HepG2 AhR cis-factorial reporter transcription; actives raise or lower the signal
Chain of Aryl hydrocarbon receptor (Homo sapiens) (P35869 whole entry, looked up): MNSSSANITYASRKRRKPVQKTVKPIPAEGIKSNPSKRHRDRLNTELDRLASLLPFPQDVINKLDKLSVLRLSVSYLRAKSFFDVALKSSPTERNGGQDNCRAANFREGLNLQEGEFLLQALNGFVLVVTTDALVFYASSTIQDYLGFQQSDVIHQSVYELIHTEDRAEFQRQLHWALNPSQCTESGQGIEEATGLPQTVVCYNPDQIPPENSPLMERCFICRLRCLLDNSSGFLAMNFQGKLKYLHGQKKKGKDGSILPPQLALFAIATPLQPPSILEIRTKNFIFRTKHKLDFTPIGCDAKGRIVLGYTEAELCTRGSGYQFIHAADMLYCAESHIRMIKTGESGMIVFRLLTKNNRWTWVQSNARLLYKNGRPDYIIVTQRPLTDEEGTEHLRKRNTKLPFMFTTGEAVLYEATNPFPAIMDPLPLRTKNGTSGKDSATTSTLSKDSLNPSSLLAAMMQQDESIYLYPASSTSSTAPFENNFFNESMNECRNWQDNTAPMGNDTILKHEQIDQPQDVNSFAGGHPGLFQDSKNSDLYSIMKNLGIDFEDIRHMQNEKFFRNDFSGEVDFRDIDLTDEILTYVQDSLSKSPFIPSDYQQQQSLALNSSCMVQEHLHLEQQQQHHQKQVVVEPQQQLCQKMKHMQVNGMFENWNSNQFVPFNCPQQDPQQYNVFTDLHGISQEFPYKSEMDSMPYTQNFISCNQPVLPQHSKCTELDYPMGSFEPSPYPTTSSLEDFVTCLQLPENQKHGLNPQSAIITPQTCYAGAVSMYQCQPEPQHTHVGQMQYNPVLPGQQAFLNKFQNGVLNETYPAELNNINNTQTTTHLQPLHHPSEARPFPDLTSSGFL
Outline: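 HepG2 cells transiently transfected with cis-element-driven multiplexed reporter units; endogenous AhR activity read as reporter mRNA 24 h after dosing, via RT-PCR, 6-FAM labelling, HpaI digestion and capillary electrophoresis. Bidirectional fit relative to DMSO.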

[9] = biological target: Retinoic acid receptor alpha (Homo sapiens) (UniProt P10276); experiment: ATG_DR5_RAR_CIS: Attagene CIS-FACTORIAL HepG2 Assay for human Retinoic Acid Receptor Alpha (RARE), DR5 submotif (AID 2282934); settings: HepG2 Attagene cis-factorial RARE DR5 reporter, mRNA; actives raise or lower the signal;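 on AC50: reporter responds to endogenous RAR alpha beta and gamma in HepG2 not RARA alone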
Chain of Retinoic acid receptor alpha (Homo sapiens) (P10276 whole entry, looked up): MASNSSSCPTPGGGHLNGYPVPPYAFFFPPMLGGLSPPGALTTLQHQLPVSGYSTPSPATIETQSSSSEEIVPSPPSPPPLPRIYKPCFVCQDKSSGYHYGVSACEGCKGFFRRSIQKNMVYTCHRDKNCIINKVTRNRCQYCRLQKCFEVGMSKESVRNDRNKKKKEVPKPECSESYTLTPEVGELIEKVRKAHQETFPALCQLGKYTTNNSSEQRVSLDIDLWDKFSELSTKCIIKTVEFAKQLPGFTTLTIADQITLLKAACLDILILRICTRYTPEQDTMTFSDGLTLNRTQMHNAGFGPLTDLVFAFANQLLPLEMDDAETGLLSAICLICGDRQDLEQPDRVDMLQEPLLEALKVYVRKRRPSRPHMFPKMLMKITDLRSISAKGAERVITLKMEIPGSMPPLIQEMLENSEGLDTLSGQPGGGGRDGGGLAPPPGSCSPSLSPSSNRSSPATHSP
Outline: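 HepG2 cells transiently transfected with multiplexed reporter units; DR5 cis-element drives reporter through endogenous transcription factors. After 24 h dosing, reporter mRNA quantified by RT-PCR, fluorescent labeling, HpaI digestion and capillary electrophoresis; bidirectional fitting versus DMSO.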

Measured: AC50

CC(C)COC(=O)c1ccccc1O
not listed: [8] | [9]
inactive: all other assays above

CCC(C)(C)C1CCC(=O)CC1
inactive: all assays above

O=S1(=O)CC=CC1
not listed: [5]
inactive: all other assays above

N#CCCCC(C#N)CCC#N (stereo not given)
not listed: [6]
inactive: all other assays above

NC(N)=NC(N)=NCCc1ccccc1
active: [7] 36.4 µM
not listed: [5] | [6]
inactive: all other assays above

O=C1OCc2ccccc21
not listed: [6] | [9]
inactive: all other assays above

C=C(C)C(=O)OCCC[Si](OC)(OC)OC
not listed: [5] | [9]
inactive: all other assays above

CCOC(=O)CC(C)C
not listed: [5] | [9]
inactive: all other assays above

CCCCCCOC(C)=O
not listed: [6] | [9]
inactive: all other assays above

CCCCCCCCCC(=O)OCC
active: [1] 92.2 µM | [8] 58.8 µM | [9] 63.2 µM
not listed: [6]
inactive: all other assays above

c1ccc(Sc2ccccc2)cc1
not listed: [5] | [9]
inactive: all other assays above

CCCCN(CCCC)CCCCCCN(CCCC)CCCC
not listed: [5] | [9]
inactive: all other assays above

CC1(C)[C@H](C=C(Cl)Cl)[C@H]1C(=O)OCc1cccc(Oc2ccccc2)c1
not listed: [6] | [9]
inactive: all other assays above

C=C(C)C(=O)OCCN(C)C
inactive: all assays above

NC(=O)NC(N)=O
inactive: all assays above

CC(C)N1C(=O)c2ccccc2C1=O
not listed: [5] | [9]
inactive: all other assays above

C/C=C(\C)C(=O)OC/C=C(\C)CCC=C(C)C
not listed: [6]
inactive: all other assays above

O=S(=O)(O)CCCN1CCOCC1
not listed: [6] | [9]
inactive: all other assays above

CCOC(=O)CCCCCCCCC(=O)OCC
inactive: all assays above

CC(C)(C)c1cc(CCC(=O)OCCSCCOC(=O)CCc2cc(C(C)(C)C)c(O)c(C(C)(C)C)c2)cc(C(C)(C)C)c1O
not listed: [5] | [9]
inactive: all other assays above

Cc1ccc(C(C)(C)O)cc1
not listed: [5] | [9]
inactive: all other assays above

CCCCCC(=O)O[C@]1(C(C)=O)CC[C@H]2[C@@H]3CCC4=CC(=O)CC[C@]4(C)[C@H]3CC[C@@]21C
active: [1] 6.58 µM | [2] 8.6 µM | [7] 7.66 µM
inactive: [3] | [4] | [8] | [6]

CCCc1ccc(N)cc1
not listed: [6] | [9]
inactive: all other assays above

CCC(CC)CO
not listed: [5] | [9]
inactive: all other assays above

C=COCC1CCC(COC=C)CC1 (stereo not given)
not listed: [8] | [9]
inactive: all other assays above

S=c1[nH][nH]c(=S)s1
not listed: [6] | [8] | [9]
inactive: all other assays above

CCCCCC1CCC(=O)O1 (stereo not given)
not listed: [8] | [9]
inactive: all other assays above

C=CC(C)(CCC=C(C)C)OC(=O)CC (stereo not given)
not listed: [8] | [9]
inactive: all other assays above

Cc1cc(N)n(-c2ccccc2)n1
not listed: [6] | [8]
inactive: all other assays above

OC[C@H]1O[C@@H](O[C@H]2[C@H](O)[C@@H](O)[C@H](O)O[C@@H]2CO)[C@H](O)[C@@H](O)[C@H]1O
not listed: [8]
inactive: all other assays above

CC(C)(C)C1CCC(O)CC1 (stereo not given)
not listed: [8]
inactive: all other assays above
